Experimental data reported in PubChem BioAssay AID1159580 (chemical genetic matrix, 2015).
Values joined by “and” are separate entries in the source; they are usually repeats but may differ in a detail not shown here. Identical values can stand only once. Among all 5,500 compounds or so, about 2,000 (36%) were called active. Roughly 18% stayed inconclusive and do not appear here. Cut-off read from the data, not from the text of the source: active = normalized growth mostly below about 0.91 (no sharp cut-off); inconclusive = no clear call, values can overlap the other calls; inactive = mostly above about 0.92. The list shows a part of the results. Where a SMILES comes first, the peptide text is derived from it. Side-chain parts run from the residue outwards. [ ]: non-standard residue; d: D form. The star is where a group is joined. X1 = CCC(C)C(N)C1=NC(C(=O)*)CS1; Orn = NCCC[CH](N)C(=O)O

Experiment: chemical genetic growth profiling, strain panel (AID 1159580);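 note: tested at 20 µM; growth read once vehicle control cultures reached saturation at 30 °C; 1 = growth at the plate median or of vehicle wells; lower values mean less growth of the strain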
Conditions: S. cerevisiae deletion strains, growth OD

Measured: normalized growth

CCC(C)C(N)C1=NC(C(=O)NC(CC(C)C)C(=O)NC(CCC(=O)O)C(=O)NC(C(=O)NCCCCC2NC(=O)C(CC(N)=O)NC(=O)C(CC(=O)O)NC(=O)C(Cc3cnc[nH]3)NC(=O)C(Cc3ccccc3)NC(=O)C(C(C)CC)NC(=O)C(CCCN)NC2=O)C(C)CC)CS1 (stereo not drawn) (cyclo(DNK([Ile-Glu-Leu-X1])[Orn]IFH); configuration not given here)
inactive: locus YAL013W, strain DEP1, hits give low values 1.01 | locus YAL021C, strain ccr4, hits give low values 0.992 | locus YAL026C, strain drs2, hits give low values 0.929 | locus YAL030W, strain snc1, hits give low values 0.997 | locus YBL061C, strain skt5, hits give low values 1 | locus YBR009C, strain hhf1, hits give low values 0.952 | locus YBR021W, strain FUR4, hits give low values 1.01 | locus YBR023C, strain chs3, hits give low values 1.02 | locus YBR171W, strain sec66, hits give low values 1 | locus YBR229C, strain ROT2, hits give low values 0.991 | locus YBR231C, strain swc5, hits give low values 0.999 | locus YBR279W, strain paf1, hits give low values 1.01 | locus YCL011C, strain gbp2, hits give low values 0.968 | locus YCL016C, strain dcc1, hits give low values 0.981 | locus YCL029C, strain bik1, hits give low values 1.01 | locus YCL061C, strain MRC1, hits give low values 0.993 | locus YCL069W, strain vba3, hits give low values 1 | locus YCR088W, strain abp1, hits give low values 1.01 | locus YDL005C, strain med2, hits give low values 0.999 | locus YDL035C, strain GPR1, hits give low values 0.998 | locus YDL040C, strain nat1, hits give low values 1.01 | locus YDL074C, strain BRE1, hits give low values 1.04 | locus YDL101C, strain DUN1, hits give low values 1 | locus YDL185W, strain tfp1, hits give low values 1.04 | locus YDL192W, strain arf1, hits give low values 1 | locus YDR001C, strain nth1, hits give low values 0.987 | locus YDR069C, strain doa4, hits give low values 1.02 | locus YDR101C, strain arx1, hits give low values 1.02 | locus YDR137W, strain rgp1, hits give low values 0.992 | locus YDR150W, strain NUM1, hits give low values 1 | locus YDR159W, strain sac3, hits give low values 0.996 | locus YDR162C, strain NBP2, hits give low values 0.976 | locus YDR195W, strain ref2 0.976 | locus YDR297W, strain sur2, hits give low values 1.01 | locus YDR318W, strain mcm21, hits give low values 0.989 | locus YDR334W, strain swr1, hits give low values 1.01 | locus YDR335W, strain msn5, hits give low values 1.01 | locus YDR388W, hits give low values 1.01 | locus YDR392W, strain spt3, hits give low values 0.94 | locus YDR502C, strain sam2, hits give low values 1.01 | locus YEL003W, strain gim4, hits give low values 1.01 | locus YEL037C, strain rad23, hits give low values 1.01 | locus YEL061C, strain CIN8 (second series), hits give low values 1.01 | locus YEL061C, strain CIN8, hits give low values 0.998 | locus YER015W, strain faa2, hits give low values 1.01 | locus YER016W, strain bim1, hits give low values 1 | locus YER110C, hits give low values 1 | locus YER111C, strain swi4, hits give low values 1.01 | locus YER155C, strain BEM2 (second series), hits give low values 1.01 | locus YER155C, strain BEM2, hits give low values 0.992 | locus YER167W, strain BCK2, hits give low values 1.01 | locus YFR010W, strain ubp6, hits give low values 1.03 | locus YGL078C, strain dbp3, hits give low values 1.01 | locus YGL086W, strain mad1, hits give low values 1.05 | locus YGL167C, strain pmr1, hits give low values 1.02 | locus YGL173C, strain kem1, hits give low values 1 | locus YGL227W, strain vid30, hits give low values 1 | locus YGL240W, strain doc1, hits give low values 1.03 | locus YGL248W, strain PDE1, hits give low values 1 | locus YGL253W, strain hxk2, hits give low values 0.993 | locus YGR135W, strain pre9, hits give low values 1.01 | locus YGR252W, strain gcn5, hits give low values 0.924 | locus YHR013C, strain ard1, hits give low values 0.991 | locus YHR027C, strain rpn1, hits give low values 1.01 | locus YHR030C, strain SLT2, hits give low values 1 and 1.02 | locus YHR079C, strain IRE1 (second series), hits give low values 1 | locus YHR079C, strain IRE1, hits give low values 1.05 | locus YHR094C, strain hxt1, hits give low values 0.993 | locus YHR129C, strain ARP1, hits give low values 0.994 | locus YHR142W, strain chs7, hits give low values 1.04 | locus YHR200W, strain rpn10, hits give low values 0.984 | locus YIL066C, strain RNR3, hits give low values 1 | locus YIL073C, strain SPO22, hits give low values 1.19 | locus YIL125W, strain kgd1, hits give low values 1.01 | locus YIR030C, strain dcg1, hits give low values 0.993 | locus YJL092W, strain hpr5, hits give low values 1 | locus YJL095W, strain BCK1 (second series), hits give low values 1.01 | locus YJL095W, strain BCK1, hits give low values 0.999 and 1.04 | locus YJL115W, strain asf1, hits give low values 0.989 | locus YJL129C, strain trk1, hits give low values 1.02 | locus YJL134W, strain LCB3, hits give low values 1 | locus YJL154C, strain vps35, hits give low values 1 | locus YJL164C, strain tpk1, hits give low values 0.972 | locus YJL166W, strain qcr8, hits give low values 1.01 | locus YJL168C, strain set2, hits give low values 1.01 | locus YJL187C, strain SWE1 (second series), hits give low values 0.997 | locus YJL187C, strain SWE1, hits give low values 1 | locus YJR043C, strain POL32, hits give low values 0.996 | locus YJR066W, strain TOR1, hits give low values 0.969
